# Data from PMC7862700, “An all-to-all approach to the identification of sequence-specific readers for epigenetic DNA modifications on cytosine”.
# What was measured:
# Experiment in all cases: DAPPL (digital affinity profiling via proximity ligation, sequencing); 10 mM Tris-HCl pH 7.5, 50 mM NaCl, 1 mM DTT, 4% glycerol, room temperature, 30 min; GST-TFs on glutathione beads, 16-mer random dsDNA library, 0.1% formaldehyde crosslink after washing; high values mean tight binding
# Details in all cases: protein: recombinant; tags: N-terminal GST; dsDNA, one strand shown
# FLI1 = biological target: T1, FLI1 (Homo sapiens, UniProt Q01543 1-452)
# T1 sequence: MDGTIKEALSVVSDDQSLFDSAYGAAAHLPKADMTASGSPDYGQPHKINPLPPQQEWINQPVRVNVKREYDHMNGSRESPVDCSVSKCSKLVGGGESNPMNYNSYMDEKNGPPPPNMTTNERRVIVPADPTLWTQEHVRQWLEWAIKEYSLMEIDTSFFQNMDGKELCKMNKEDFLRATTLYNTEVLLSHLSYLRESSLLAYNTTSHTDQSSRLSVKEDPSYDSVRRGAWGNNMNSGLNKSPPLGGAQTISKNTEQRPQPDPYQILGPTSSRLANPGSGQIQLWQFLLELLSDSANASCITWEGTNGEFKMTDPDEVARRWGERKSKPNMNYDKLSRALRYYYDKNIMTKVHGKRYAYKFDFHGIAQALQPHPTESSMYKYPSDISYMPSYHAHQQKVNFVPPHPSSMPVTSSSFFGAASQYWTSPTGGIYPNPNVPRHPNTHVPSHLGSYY
# Method in brief: (§1)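 Pools were built from human transcription factors expressed in yeast as GST fusions, captured on glutathione beads and DNA-barcoded, along with a tag-only sample. Incubation with 200 nmole of a 16-mer random double-stranded DNA library lasted 30 min at room temperature in Tris/NaCl/DTT/glycerol buffer, and was followed by washing, 0.1% formaldehyde crosslinking, proximity ligation, PCR amplification and Illumina NextSeq500 sequencing. Binding signal is the quotient of each hexamer's read frequency for a factor and its frequency for the tag-only sample.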
# ELK1 = biological target: T2, ELK1 (Homo sapiens, UniProt P19419 1-428)
# T2 sequence: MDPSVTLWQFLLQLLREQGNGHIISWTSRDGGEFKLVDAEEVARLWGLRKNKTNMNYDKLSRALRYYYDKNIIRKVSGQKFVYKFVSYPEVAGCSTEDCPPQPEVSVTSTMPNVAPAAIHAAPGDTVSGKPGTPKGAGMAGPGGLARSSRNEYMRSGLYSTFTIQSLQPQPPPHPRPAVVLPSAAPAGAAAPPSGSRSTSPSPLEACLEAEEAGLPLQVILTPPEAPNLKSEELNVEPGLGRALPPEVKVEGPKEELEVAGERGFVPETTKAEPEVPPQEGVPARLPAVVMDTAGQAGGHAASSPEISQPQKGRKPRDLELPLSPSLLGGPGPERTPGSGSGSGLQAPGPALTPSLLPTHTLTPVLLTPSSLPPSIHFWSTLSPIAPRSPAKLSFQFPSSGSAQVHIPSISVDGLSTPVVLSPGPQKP
# Method in brief: as §1
# GABPA = biological target: T3, GABPA (Homo sapiens, UniProt Q06546 1-454)
# T3 sequence: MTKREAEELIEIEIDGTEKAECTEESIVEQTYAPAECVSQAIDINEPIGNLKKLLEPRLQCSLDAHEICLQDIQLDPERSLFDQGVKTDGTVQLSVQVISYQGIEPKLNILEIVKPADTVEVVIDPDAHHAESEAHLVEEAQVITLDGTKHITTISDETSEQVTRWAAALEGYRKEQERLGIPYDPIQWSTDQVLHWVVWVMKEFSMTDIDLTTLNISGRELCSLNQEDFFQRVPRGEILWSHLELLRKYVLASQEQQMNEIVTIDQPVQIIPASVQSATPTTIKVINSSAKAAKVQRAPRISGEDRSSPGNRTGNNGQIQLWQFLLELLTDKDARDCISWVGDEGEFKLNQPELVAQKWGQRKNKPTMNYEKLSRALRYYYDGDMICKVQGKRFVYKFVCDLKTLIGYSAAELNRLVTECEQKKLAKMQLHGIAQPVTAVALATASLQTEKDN
# Method in brief: as §1
# ERG = biological target: T4, ERG (Homo sapiens, UniProt P11308 1-479)
# T4 sequence: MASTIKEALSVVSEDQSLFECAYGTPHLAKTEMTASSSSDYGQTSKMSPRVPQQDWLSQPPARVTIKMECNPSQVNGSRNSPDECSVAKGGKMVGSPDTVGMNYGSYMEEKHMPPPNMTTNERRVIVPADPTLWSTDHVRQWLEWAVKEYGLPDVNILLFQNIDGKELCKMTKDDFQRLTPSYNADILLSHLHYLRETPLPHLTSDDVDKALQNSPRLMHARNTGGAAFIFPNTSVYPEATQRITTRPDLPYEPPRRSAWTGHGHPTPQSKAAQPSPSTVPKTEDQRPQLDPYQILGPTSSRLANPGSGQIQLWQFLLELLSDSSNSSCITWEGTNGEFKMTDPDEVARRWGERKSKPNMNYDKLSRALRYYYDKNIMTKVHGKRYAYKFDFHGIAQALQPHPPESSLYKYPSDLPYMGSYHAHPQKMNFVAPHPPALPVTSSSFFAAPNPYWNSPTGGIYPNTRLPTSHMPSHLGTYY
# Method in brief: as §1
# ELF1 = ELF1 (Homo sapiens, UniProt P32519 1-619)
# Chain of ELF1 (P32519 whole entry): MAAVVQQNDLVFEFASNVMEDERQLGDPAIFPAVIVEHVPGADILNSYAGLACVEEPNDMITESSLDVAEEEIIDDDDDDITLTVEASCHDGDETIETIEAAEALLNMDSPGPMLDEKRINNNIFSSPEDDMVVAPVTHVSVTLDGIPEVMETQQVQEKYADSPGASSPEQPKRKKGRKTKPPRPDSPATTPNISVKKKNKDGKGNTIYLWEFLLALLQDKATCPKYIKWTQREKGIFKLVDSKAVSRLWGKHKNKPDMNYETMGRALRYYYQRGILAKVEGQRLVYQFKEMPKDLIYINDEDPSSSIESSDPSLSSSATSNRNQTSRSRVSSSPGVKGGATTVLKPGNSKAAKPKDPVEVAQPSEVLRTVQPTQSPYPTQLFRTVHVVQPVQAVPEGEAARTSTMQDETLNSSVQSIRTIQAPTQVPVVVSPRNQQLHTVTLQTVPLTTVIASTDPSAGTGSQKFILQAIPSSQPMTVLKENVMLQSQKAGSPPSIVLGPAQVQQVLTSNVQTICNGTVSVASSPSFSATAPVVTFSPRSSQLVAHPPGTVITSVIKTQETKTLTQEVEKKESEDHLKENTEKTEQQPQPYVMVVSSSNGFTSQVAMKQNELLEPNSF
# Method in brief: as §1
# EHF = biological target: T5, EHF (Homo sapiens, UniProt Q9NZC4 1-300)
# T5 sequence: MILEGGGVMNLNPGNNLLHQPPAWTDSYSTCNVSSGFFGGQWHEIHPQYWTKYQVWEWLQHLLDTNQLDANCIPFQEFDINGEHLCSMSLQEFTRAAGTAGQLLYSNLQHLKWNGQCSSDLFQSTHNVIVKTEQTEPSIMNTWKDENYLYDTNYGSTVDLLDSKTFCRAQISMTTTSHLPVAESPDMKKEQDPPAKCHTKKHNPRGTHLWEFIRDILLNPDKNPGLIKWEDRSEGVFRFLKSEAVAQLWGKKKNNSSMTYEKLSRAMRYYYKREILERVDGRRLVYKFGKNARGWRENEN
# Method in brief: as §1
# SPI1 = SPI1 (Homo sapiens, UniProt P17947 1-270)
# Method in brief: as §1
# SPIB = SPIB (Homo sapiens, UniProt Q01892 1-262)
# Chain of SPIB (Q01892 whole entry): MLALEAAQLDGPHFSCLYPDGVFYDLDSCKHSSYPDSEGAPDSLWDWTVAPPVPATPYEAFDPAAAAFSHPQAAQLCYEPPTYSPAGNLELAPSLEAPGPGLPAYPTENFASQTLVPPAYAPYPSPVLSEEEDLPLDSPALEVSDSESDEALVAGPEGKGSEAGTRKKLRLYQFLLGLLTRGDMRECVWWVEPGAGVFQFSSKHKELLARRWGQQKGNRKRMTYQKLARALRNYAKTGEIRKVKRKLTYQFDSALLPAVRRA
# Method in brief: as §1
# ELK3 = biological target: T6, ELK3 (Homo sapiens, UniProt P41970 1-407)
# T6 sequence: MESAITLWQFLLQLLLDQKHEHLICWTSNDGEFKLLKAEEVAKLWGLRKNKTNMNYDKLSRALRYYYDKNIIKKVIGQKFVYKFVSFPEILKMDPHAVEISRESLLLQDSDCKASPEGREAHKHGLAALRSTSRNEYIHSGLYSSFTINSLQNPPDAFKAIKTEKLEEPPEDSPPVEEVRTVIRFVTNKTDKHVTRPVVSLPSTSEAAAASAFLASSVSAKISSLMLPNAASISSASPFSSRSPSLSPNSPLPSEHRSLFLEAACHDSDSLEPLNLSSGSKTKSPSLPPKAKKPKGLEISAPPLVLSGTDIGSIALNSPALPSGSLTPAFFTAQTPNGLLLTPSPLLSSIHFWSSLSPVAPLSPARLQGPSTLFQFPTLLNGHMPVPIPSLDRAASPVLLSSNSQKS
# Method in brief: as §1
# FEV = biological target: T7, FEV (Homo sapiens, UniProt Q99581 1-238)
# T7 sequence: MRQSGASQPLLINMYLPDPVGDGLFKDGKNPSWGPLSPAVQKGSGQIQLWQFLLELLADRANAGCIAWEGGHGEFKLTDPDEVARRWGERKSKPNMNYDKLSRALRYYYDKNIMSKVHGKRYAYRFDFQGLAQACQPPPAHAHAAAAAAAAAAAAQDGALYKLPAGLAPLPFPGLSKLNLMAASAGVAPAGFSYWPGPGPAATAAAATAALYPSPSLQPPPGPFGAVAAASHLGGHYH
# Method in brief: as §1
# ETV5 = ETV5 (Homo sapiens, UniProt P41161 1-510)
# Chain of ETV5 (P41161 whole entry): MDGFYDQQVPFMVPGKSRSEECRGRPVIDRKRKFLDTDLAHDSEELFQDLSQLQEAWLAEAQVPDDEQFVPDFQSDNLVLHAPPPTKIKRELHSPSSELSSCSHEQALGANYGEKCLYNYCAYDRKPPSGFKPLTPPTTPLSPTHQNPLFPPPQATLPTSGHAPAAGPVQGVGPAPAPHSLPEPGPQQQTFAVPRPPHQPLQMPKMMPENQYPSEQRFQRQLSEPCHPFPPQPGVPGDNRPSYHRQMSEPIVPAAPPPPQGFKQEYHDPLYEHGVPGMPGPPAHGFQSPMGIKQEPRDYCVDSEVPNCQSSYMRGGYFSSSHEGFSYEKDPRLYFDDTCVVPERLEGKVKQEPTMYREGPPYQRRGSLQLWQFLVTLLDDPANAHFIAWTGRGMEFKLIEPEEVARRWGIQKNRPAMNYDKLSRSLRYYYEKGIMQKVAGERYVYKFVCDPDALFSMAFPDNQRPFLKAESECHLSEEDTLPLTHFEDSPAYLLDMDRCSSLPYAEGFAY
# Method in brief: as §1
# SPIC = biological target: T8, SPIC (Homo sapiens, UniProt Q8N5J4 1-248)
# T8 sequence: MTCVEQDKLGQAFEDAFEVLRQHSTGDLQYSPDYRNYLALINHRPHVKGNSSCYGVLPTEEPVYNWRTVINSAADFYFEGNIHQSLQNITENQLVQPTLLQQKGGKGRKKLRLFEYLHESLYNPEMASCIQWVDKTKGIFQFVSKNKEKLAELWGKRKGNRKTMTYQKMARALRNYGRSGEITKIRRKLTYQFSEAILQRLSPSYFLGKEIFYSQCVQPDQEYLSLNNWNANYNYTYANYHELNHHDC
# Method in brief: as §1
# ELF4 = ELF4 (Homo sapiens, UniProt Q99607 1-663)
# Chain of ELF4 (Q99607 whole entry): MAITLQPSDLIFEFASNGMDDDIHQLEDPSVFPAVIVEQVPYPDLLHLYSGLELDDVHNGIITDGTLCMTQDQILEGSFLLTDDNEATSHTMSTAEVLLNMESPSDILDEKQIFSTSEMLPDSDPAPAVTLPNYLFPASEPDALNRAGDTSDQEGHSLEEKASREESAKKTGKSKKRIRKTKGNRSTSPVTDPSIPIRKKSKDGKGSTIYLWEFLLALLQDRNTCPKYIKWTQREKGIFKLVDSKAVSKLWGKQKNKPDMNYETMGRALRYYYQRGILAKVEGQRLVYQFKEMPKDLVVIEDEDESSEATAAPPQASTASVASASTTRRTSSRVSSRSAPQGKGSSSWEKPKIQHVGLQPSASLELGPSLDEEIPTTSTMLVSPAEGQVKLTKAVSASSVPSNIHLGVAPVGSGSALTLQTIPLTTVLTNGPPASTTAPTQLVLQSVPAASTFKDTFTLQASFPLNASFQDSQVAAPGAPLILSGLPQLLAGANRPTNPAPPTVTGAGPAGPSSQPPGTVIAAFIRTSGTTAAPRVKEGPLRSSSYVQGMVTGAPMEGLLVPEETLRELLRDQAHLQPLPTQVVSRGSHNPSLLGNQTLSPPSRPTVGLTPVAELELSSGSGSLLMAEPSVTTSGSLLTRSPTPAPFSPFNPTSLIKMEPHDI
# Method in brief: as §1
# ELK4 = biological target: T9, ELK4 (Homo sapiens, UniProt P28324-2 1-405)
# T9 sequence: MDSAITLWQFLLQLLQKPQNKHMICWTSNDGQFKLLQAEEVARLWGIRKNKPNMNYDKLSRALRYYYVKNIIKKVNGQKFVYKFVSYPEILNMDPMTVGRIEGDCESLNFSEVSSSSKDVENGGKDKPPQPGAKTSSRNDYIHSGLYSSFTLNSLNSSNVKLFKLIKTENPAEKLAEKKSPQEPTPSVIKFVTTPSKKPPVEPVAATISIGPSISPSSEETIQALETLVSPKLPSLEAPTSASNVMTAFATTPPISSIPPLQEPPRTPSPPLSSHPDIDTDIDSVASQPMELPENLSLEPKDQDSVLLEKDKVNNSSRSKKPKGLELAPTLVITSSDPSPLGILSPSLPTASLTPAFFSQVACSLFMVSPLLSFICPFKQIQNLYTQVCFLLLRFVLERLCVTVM
# Method in brief: as §1
# ETV2 = biological target: T10, ETV2 (Homo sapiens, UniProt O00321 1-342)
# T10 sequence: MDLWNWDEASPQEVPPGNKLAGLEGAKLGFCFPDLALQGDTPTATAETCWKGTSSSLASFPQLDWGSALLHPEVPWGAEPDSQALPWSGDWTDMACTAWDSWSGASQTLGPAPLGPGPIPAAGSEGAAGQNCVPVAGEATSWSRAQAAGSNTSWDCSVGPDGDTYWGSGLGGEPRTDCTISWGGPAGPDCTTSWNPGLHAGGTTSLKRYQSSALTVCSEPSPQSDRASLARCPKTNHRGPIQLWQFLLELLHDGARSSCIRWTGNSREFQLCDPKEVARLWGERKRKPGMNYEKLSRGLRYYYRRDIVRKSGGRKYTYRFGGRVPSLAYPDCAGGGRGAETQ
# Method in brief: as §1
# ELF3 = biological target: T11, ELF3 (Homo sapiens, UniProt P78545 1-371)
# T11 sequence: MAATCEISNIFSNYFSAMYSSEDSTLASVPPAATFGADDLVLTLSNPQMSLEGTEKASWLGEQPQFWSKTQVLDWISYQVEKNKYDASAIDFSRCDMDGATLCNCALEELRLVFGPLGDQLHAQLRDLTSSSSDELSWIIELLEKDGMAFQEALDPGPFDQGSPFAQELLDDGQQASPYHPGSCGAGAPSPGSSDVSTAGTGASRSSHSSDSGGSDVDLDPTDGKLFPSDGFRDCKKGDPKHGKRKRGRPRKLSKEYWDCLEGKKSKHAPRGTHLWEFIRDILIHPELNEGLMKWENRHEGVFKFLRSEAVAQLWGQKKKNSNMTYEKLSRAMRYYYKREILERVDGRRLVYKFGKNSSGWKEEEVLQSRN
# Method in brief: as §1
# ETV1 = ETV1 (Homo sapiens, UniProt P50549 1-477)
# Chain of ETV1 (P50549 whole entry): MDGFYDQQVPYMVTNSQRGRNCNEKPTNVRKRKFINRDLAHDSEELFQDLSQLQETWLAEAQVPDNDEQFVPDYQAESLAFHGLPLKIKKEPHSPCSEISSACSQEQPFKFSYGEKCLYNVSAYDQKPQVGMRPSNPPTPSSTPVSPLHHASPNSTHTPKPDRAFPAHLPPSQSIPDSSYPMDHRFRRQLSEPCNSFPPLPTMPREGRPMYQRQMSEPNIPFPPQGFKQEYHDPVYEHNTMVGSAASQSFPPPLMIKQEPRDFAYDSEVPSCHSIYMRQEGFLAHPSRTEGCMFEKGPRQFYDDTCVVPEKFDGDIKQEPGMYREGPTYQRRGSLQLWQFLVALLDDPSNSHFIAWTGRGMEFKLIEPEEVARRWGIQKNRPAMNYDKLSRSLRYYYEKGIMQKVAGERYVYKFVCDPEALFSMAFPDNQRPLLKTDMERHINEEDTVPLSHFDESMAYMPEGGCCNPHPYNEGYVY
# Method in brief: as §1
sequence,measurement,setting,value
ACGACA,binding signal,FLI1,"1.16 fold enrichment (6-mer frequency, TF over GST control)"
same,binding signal,ELK1,"1.05 fold enrichment (6-mer frequency, TF over GST control)"
same,binding signal,GABPA,"1.18 fold enrichment (6-mer frequency, TF over GST control)"
same,binding signal,ERG,"1.17 fold enrichment (6-mer frequency, TF over GST control)"
same,binding signal,ELF1,"1.07 fold enrichment (6-mer frequency, TF over GST control)"
same,binding signal,EHF,"1.27 fold enrichment (6-mer frequency, TF over GST control)"
same,binding signal,SPI1,"1.09 fold enrichment (6-mer frequency, TF over GST control)"
same,binding signal,SPIB,"1.16 fold enrichment (6-mer frequency, TF over GST control)"
same,binding signal,ELK3,"1.11 fold enrichment (6-mer frequency, TF over GST control)"
same,binding signal,FEV,"1.14 fold enrichment (6-mer frequency, TF over GST control)"
same,binding signal,ETV5,"1.11 fold enrichment (6-mer frequency, TF over GST control)"
same,binding signal,SPIC,"1.18 fold enrichment (6-mer frequency, TF over GST control)"
same,binding signal,ELF4,"1.22 fold enrichment (6-mer frequency, TF over GST control)"
same,binding signal,ELK4,"1.16 fold enrichment (6-mer frequency, TF over GST control)"
same,binding signal,ETV2,"1.1 fold enrichment (6-mer frequency, TF over GST control)"
same,binding signal,ELF3,"1.22 fold enrichment (6-mer frequency, TF over GST control)"
same,binding signal,ETV1,"1.18 fold enrichment (6-mer frequency, TF over GST control)"
ACATCA,binding signal,FLI1,"1.11 fold enrichment (6-mer frequency, TF over GST control)"
same,binding signal,ELK1,"1.12 fold enrichment (6-mer frequency, TF over GST control)"
same,binding signal,GABPA,"1.09 fold enrichment (6-mer frequency, TF over GST control)"
same,binding signal,ERG,"1.14 fold enrichment (6-mer frequency, TF over GST control)"
same,binding signal,ELF1,"1.16 fold enrichment (6-mer frequency, TF over GST control)"
same,binding signal,EHF,"1.23 fold enrichment (6-mer frequency, TF over GST control)"
same,binding signal,SPI1,"1.13 fold enrichment (6-mer frequency, TF over GST control)"
same,binding signal,SPIB,"1.07 fold enrichment (6-mer frequency, TF over GST control)"
same,binding signal,ELK3,"1.11 fold enrichment (6-mer frequency, TF over GST control)"
same,binding signal,FEV,"1.17 fold enrichment (6-mer frequency, TF over GST control)"
same,binding signal,ETV5,"1.17 fold enrichment (6-mer frequency, TF over GST control)"
same,binding signal,SPIC,"1.13 fold enrichment (6-mer frequency, TF over GST control)"
same,binding signal,ELF4,"1.19 fold enrichment (6-mer frequency, TF over GST control)"
same,binding signal,ELK4,"1.14 fold enrichment (6-mer frequency, TF over GST control)"
same,binding signal,ETV2,"1.22 fold enrichment (6-mer frequency, TF over GST control)"
same,binding signal,ELF3,"1.15 fold enrichment (6-mer frequency, TF over GST control)"
same,binding signal,ETV1,"1.15 fold enrichment (6-mer frequency, TF over GST control)"
